High-throughput results deposited in PubChem by National Center for Advancing Translational Sciences (NCATS).
HTT ATP protect = qHTS Multiplex Assay to Identify Dual Action Probes in a Cell Model of Huntington: Cytoprotection (ATP) | Potency, µM (series often up to 56.4 µM), hits mostly activators | 0.14% of 230,000 active | PC12 HTT-Q103 induced, cytoprotection, ATP luminescence, 40 h; further: nearly all actives have a fitted effect of over 45% in size
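Compounds were screened for protection of PC12 cells against cell death after tebufenozide induction (100 nM final) of mutant Huntingtin exon 1 (Q103) fused to GFP.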
GoLoco inh red = qHTS Assay for Inhibitors of RGS12 GoLoco Motif Activity (Red Fluorophore). Guanine nucleotide-binding protein G(i) subunit alpha-1 (Homo sapiens), P63096. AID 880, 2007. Gai1:RGS12 GoLoco peptide FP, rhodamine, 10 min. Potency, µM (top dose mostly 61.6 µM), usual class: inhibitors. 0.44% of 230,000 active; active means well fitted inhibition curve with a large enough effect, not every such curve was filed as active; inactive means no such curve, though single readings can be large or run the other way; further: nearly all actives have a fitted effect of over 30% in size
Target sequence (P63096 whole entry, looked up): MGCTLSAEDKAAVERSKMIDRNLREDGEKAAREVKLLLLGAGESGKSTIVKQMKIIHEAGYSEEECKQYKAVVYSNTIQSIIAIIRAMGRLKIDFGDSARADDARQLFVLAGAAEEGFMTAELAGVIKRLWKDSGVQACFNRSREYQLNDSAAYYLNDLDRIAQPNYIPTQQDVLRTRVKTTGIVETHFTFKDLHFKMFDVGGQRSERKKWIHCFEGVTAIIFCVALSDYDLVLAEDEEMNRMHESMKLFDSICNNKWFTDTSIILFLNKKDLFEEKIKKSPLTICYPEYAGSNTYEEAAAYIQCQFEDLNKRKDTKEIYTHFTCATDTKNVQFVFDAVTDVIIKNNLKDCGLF
HPGD inh = qHTS Assay for Inhibitors of HPGD (15-Hydroxyprostaglandin Dehydrogenase); 15-hydroxyprostaglandin dehydrogenase [NAD(+)] (Homo sapiens), P15428; purified HPGD, NADH fluorescence kinetic, PGE2 substrate; Potency, µM, most hits filed as inhibitors; 4.3% of 150,000 active; active means well fitted inhibition curve with a large enough effect, not every such curve was filed as active; inconclusive means small, poorly fitted or top-dose-only effect, or another doubt; inactive means no such curve, though single readings can be large or run the other way
Target sequence (P15428 whole entry, looked up): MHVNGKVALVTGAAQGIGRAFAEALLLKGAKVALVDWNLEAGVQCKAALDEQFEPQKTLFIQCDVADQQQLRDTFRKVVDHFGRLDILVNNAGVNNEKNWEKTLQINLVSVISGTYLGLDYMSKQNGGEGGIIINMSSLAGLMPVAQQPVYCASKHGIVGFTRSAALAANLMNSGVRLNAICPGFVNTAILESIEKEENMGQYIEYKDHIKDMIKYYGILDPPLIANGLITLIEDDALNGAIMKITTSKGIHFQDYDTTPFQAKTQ
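20 nM HPGD preincubated 15 min at room temperature with compound in 50 mM Tris-HCl pH 8, 0.01% Tween 20. Started with 1 mM NAD+ and 30 uM prostaglandin E2; NADH fluorescence (360/450 nm) read 5 times over 30-s intervals, last minus first.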
PNC inhibitor = High Content Assay for Compounds that inhibit the Assembly of the Perinucleolar Compartment. 3.1% of 140,000 active. activity change (PNC), negative = inhibition, % at 10 µM. PC3M PTB-GFP, PNC prevalence imaging, 16 h; active compounds read low. AID 2417, 2010;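 active means readout at or below -70, meaning at least 70% loss of cells showing the perinucleolar compartment, a nuclear body marking cancer cells; inconclusive means readout between -30 and a set limit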
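Compounds are pinned in duplicate onto adhered PC3M cells stably expressing GFP-tagged PTB and incubated 16 h at 37 C. Cells are then fixed, nuclei stained with Hoechst, and PNC-positive cells counted.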
ALDH1A1 inh = qHTS Assay for Inhibitors of Aldehyde Dehydrogenase 1 (ALDH1A1) | Purified ALDH1A1, NADH fluorescence, propionaldehyde substrate | Potency, µM (highest dose often 75.3 µM), hits mostly inhibitors | 7.3% of 220,000 active; active means well fitted inhibition curve with a large enough effect, not every such curve was filed as active; inconclusive means small, poorly fitted or top-dose-only effect, or another doubt; inactive means no such curve, though single readings can be large or run the other way
HTT aggregate = qHTS Multiplex Assay to Identify Dual Action Probes in a Cell Model of Huntington: Aggregate Formation (GFP); PC12 HttQ103-GFP aggregates, Acumen cytometry, 40 h; Potency, µM (highest dose often 46.1 µM), most hits filed as inhibitors; 1.1% of 220,000 active; AID 1688, 2009; further: nearly all actives have a fitted effect of over 60% in size
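Aggregate formation scored by laser-scanning cytometer (488 excitation, 500–530 emission) in lysed PC12 cells expressing Q103-GFP after 100 nM tebufenozide induction; library tested in dose series, with ATPLite reagent added in the multiplex.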
Each line names hits and unclear results; the compound was inactive in the other large screens; ! = not confirmed by another sample. Only some compounds are listed: those with a hit (about 11% of all), similar ones and a draw of the others. Unless noted, the call rests on the fitted dose curve; in most records, active means well fitted curve in the direction sought with a large enough effect; inconclusive means small, poorly fitted or top-dose-only effect, or another doubt; inactive means no such curve, though single readings can be large; an effect the other way counts as inactive or inconclusive.

O=C(/C=C/c1ccccc1)Nc1ccc(Br)cn1	ALDH1A1 inh inconclusive (no result: HPGD inh, PNC inhibitor)
COCC(=O)N1CCC2(CCCN(c3cccc(-c4ccccc4)c3)C2)CC1	ALDH1A1 inh inconclusive (no result: PNC inhibitor, HTT aggregate)
CN(C)C(=S)Nc1nc2ccccc2s1	ALDH1A1 inh 7.94µM (no result: HPGD inh, PNC inhibitor)
CCN(CC)C(=O)CSc1nc2c(sc(=S)n2-c2ccccc2)c(=O)n1Cc1ccco1	HPGD inh 32µM, ALDH1A1 inh 10µM
COc1ccc2c(c1)C(=O)[C@H](OC(=O)NCc1ccco1)[C@@H](c1ccc(OC)c(Br)c1)O2	ALDH1A1 inh inconclusive (no result: PNC inhibitor, HTT aggregate)
O=C(CNC(=S)N(Cc1ccccc1F)C1CCCCC1)NCCN1CCOCC1	ALDH1A1 inh 1.9µM (no result: HPGD inh, PNC inhibitor)
O=C(c1cc(F)c(F)cc1Cl)N1CCCCC1	HPGD inh 5.6µM
C=COCCNC(=O)Nc1ccc(Cl)c(Cl)c1	HPGD inh 20µM
CC(=O)c1cccc(NC(=O)COC(=O)COc2c(Cl)cc(Cl)c3ccc(C)nc23)c1	none
NC(=O)CNC(=O)[C@@H]1CC2(CC(c3cccc([N+](=O)[O-])c3)=NO2)CN1C(=O)c1ccccc1 (stereo partly drawn)	ALDH1A1 inh 1µM
CC1CN(C2CCN(S(=O)(=O)c3ccccc3)CC2)CC(C)O1 (stereo not drawn)	ALDH1A1 inh inconclusive
Cc1ccc(NC(=O)CSCCc2ccccn2)nc1	none
Cc1ccc(C(=O)n2ncn(C)c2=S)cc1	ALDH1A1 inh 6.31µM (no result: HPGD inh, PNC inhibitor)
Cn1c(N)c(C(=O)c2ccc(Cl)cc2)c(=O)n(C)c1=O	HTT aggregate 2.51µM (no result: GoLoco inh red, HPGD inh)
CCOc1ccc(CC(=O)NNC(=S)NCCc2ccccc2)cc1	none (no result: HPGD inh, PNC inhibitor)
CCCCN(C)C(=O)c1nc2ccccn2c1CN1CCN(C(=O)c2cccs2)CC1	ALDH1A1 inh 6.3µM (no result: HPGD inh, PNC inhibitor)
CCN(CC)c1ccc2cc(-c3nnc(-c4ccncc4)o3)c(=O)oc2c1	HPGD inh inconclusive, PNC inhibitor -119, ALDH1A1 inh inconclusive, HTT aggregate 2.5µM
Cc1ccc(N/C(C(Cl)=C(Cl)Cl)=C(/Cl)[N+](=O)[O-])c(C)c1	ALDH1A1 inh 3.5µM (no result: HTT ATP protect)
C=C1/C(=C\C=C2/CCC[C@]3(C)[C@@H]([C@H](C)CCCC(C)(C)O)CC[C@@H]23)C[C@@H](O)C[C@@H]1O	none (no result: PNC inhibitor)
CCCOc1ccc(C(=O)Nc2cc(-c3nn4c(C)nnc4s3)ccc2C)cc1	HPGD inh 1.3µM, HTT aggregate inconclusive
COc1ccc(NC(=O)c2cc(-c3ccccc3)nc3c2c(C)nn3-c2ccccc2)c(OC)c1	HPGD inh inconclusive, PNC inhibitor -89.4
COc1ccc(C(=O)NCC(=O)N2CCc3ccccc3C2)cc1	ALDH1A1 inh inconclusive (no result: HPGD inh, PNC inhibitor)
CC1CCC2C(=O)N3C(CCC(C)[C@H]3c3cccc(N4CCCC4=O)c3)C(=O)N2C1c1cccc(N2CCCC2=O)c1 (stereo partly drawn)	none (no result: GoLoco inh red, HPGD inh, PNC inhibitor, HTT aggregate)
COc1ccccc1N1CCN(CCCCNS(=O)(=O)c2cccc3c(N(C)C)cccc23)CC1	ALDH1A1 inh inconclusive (no result: PNC inhibitor, HTT aggregate)
Cc1cc(C)c(S(=O)(=O)/N=C2/C=C(SCC(=O)O)C(=O)c3ccccc32)cc1C	ALDH1A1 inh 7.08µM, HTT aggregate 12.6µM (no result: HPGD inh, PNC inhibitor)
CNC(=O)[C@]1(C)C[C@H]1[C@H](NC(=O)[C@]1(C)C[C@H]1[C@H](NC(=O)OCc1ccccc1)c1ccccc1)c1ccccc1	none (no result: PNC inhibitor, HTT aggregate)
O=C(Nc1ccc(CN2CCCCC2)cc1)c1ccc2c(c1)OCO2	HPGD inh 28µM
CSCc1nnc(NC(=O)c2ccc(S(=O)(=O)N(CC(C)C)CC(C)C)cc2)o1	HTT aggregate 10µM
COC(=O)c1sccc1NC(=O)c1c(-c2ccccc2)noc1C	ALDH1A1 inh 8.9µM
COc1cc(CC(NC(C)=O)C(=O)NC2CCN(c3c4c(nc5ncnn35)CCC4)CC2)cc(OC)c1 (stereo not drawn)	none (no result: HPGD inh, PNC inhibitor)
S=c1[nH]cc(Cc2ccccc2)s1	HPGD inh 20µM, ALDH1A1 inh 10µM (no result: HTT ATP protect)
COCCOC(=O)c1sc2nc[nH]c(=O)c2c1C	HTT aggregate inconclusive (no result: HPGD inh, PNC inhibitor)
CSc1nnc(C(C)c2ncc(C(F)(F)F)cc2Cl)n1C (stereo not drawn)	none (no result: HPGD inh, PNC inhibitor)
CN1C(=O)C(O)(CC(=O)c2ccncc2)c2ccccc21 (stereo not drawn)	ALDH1A1 inh inconclusive
CCOC(=O)/C=C/C(=O)Nc1ccc(S(=O)(=O)Nc2c(C)cc(C)cc2C)cc1	ALDH1A1 inh 13µM
CCCSc1nc2c(cnn2-c2ccc(C)c(C)c2)c(=O)[nH]1	PNC inhibitor -95
C/C(=N\N1C(=O)c2ccccc2NC1c1ccccc1)c1ccccc1O (stereo not drawn)	none (no result: HTT ATP protect, HPGD inh, PNC inhibitor, HTT aggregate)
COC(=O)C(C(=O)Nc1ccccc1C)C1CCCC1 (stereo not drawn)	PNC inhibitor -83.4
CCOC(=O)c1c(NC(=O)CSc2nnc(-c3cccnc3)o2)sc(C(C)=O)c1C	HPGD inh inconclusive
COc1ccc(OC(C)C(=O)N2CCc3ccccc3C2)cc1 (stereo not drawn)	HPGD inh 25.1µM
O=C(COc1cccc2cccnc12)Nc1ccccc1N1CCOCC1	none (no result: HPGD inh, PNC inhibitor)
O=C(O)CNC(=S)N(Cc1cccs1)C1CCCCC1	none
O=C(NC(=S)Nc1ccccc1N1CCOCC1)c1ccc([N+](=O)[O-])cc1	ALDH1A1 inh inconclusive
NC(N)=NCCCC(NC(=O)C(N)Cc1ccc(O)cc1)C(=O)O (stereo not drawn)	none (no result: PNC inhibitor, HTT aggregate)
